Source: PubChem (National Center for Advancing Translational Sciences (NCATS))
BAZ2B inh – qHTS Assay for Inhibitors of BAZ2B; 4.4% of 360,000 active; Potency, µM (series often up to 114 µM), actives largely listed as inhibitors; AlphaScreen BAZ2B-H3K14Ac peptide displacement; Bromodomain adjacent to zinc finger domain protein 2B (Homo sapiens), Q9UIF8; further: nearly all actives have a fitted effect of over 60% in size
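AlphaScreen displacement of biotin-H3(5-23)K14Ac peptide (50 nM final) from BAZ2B (50 nM final) in PBS pH 7.4, 0.01% Tween-20; complex preformed 30 min RT, then compounds (top 110 uM) 30 min RT, beads 20 min dark.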
L3MBTL1 block – qHTS Assay for the Inhibitors of L3MBTL1. Lethal(3)malignant brain tumor-like protein 1 (Homo sapiens), Q9Y468. 0.66% of 230,000 active. Potency, µM (doses to about 57.1 µM), hits mostly inhibitors. AID 485360, 2010. AlphaScreen L3MBTL1–H3K9me1 peptide binding; further: nearly all actives have a fitted effect of over 60% in size
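L3MBTL1 50 nM + b-AHA-H3(1-15)K9me1 75 nM, 30 min RT; compound added, 30 min RT; streptavidin donor/Ni-chelate acceptor beads 10 ug/mL each final, 30 min RT dark; AlphaScreen read.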
HP1b chromo inh – HTS for Inhibitors of HP1-beta Chromodomain Interactions with Methylated Histone Tails. Chromobox protein homolog 1 (Homo sapiens), P83916. AlphaScreen HP1-beta / biotin-H3K9me3 peptide binding. Potency, µM (series often up to 114 µM), usual class: inhibitors. 0.56% of 390,000 active; further: nearly all actives have a fitted effect of over 70% in size
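Compound inhibition of the preformed complex between 50 nM HP1-beta and 50 nM biotinylated H3K9me3 peptide was read by AlphaScreen. Buffer was PBS pH 7.4 with 0.01% Tween-20. Incubations ran 30 min at room temperature, with 10 ug/mL donor/acceptor beads.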
G9a inh – qHTS Assay for Inhibitors of Histone Lysine Methyltransferase G9a; 8.8% of 350,000 active; G9a H3K9 monomethylation, AlphaScreen, 2 h; Potency, µM (highest dose often 102 µM), actives largely listed as inhibitors; further: nearly all actives have a fitted effect of over 75% in size
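Using a bead-based AlphaScreen, monomethylated H3K9 product from 2 h room-temperature reactions (G9a 20 nM, peptide 500 nM, SAM 20 uM) was detected with 0.5 ug/mL rabbit anti-H3K9me1 antibody.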
JMJD2A Tudor inh – qHTS Assay for Inhibitors of JMJD2A-Tudor Domain | Potency, µM (top dose mostly 114 µM), usual class: inhibitors | Lysine-specific demethylase 4A (Homo sapiens), O75164 | AlphaScreen JMJD2A-Tudor / H3K4me3 peptide binding | 4.4% of 390,000 active; further: nearly all actives have a fitted effect of over 50% in size
Sfp inh – qHTS Assay for Inhibitors of Bacillus subtilis Sfp phosphopantetheinyl transferase (PPTase) | Biochemical Sfp PPTase activity, qHTS | Potency, µM, most hits filed as inhibitors | AID 1490, 2009 | 3.5% of 310,000 active;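 further: the enzyme is Sfp with the accession as filed and its product quenches rhodamine fluorescence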
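Fluorescence-quenching assay: 15 nM Sfp-PPTase preincubated 15 min at room temperature with compound, then 5 uM rhodamine-CoA and 12.5 uM BHQ-2-labelled YbbR peptide added. Fluorescence (ex 525/em 598 nm) read at start and after 30 min; difference gives rate.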
Large screens that a line does not name were inactive. Hits are enriched below; roughly 12% of the tested compounds scored in any of these assays. The call rests on the fitted dose curve; in most records, active means well fitted curve in the direction sought with a large enough effect; inconclusive means small, poorly fitted or top-dose-only effect, or another doubt; inactive means no such curve, though single readings can be large; an effect the other way counts as inactive or inconclusive.

CCOc1ccccc1CN1CCC(O)CC1	BAZ2B inh inconclusive, HP1b chromo inh inconclusive, JMJD2A Tudor inh 5.6µM (no result: L3MBTL1 block)
Cn1cc(-c2nc3cnc(Oc4cccc(Cl)c4)nc3n(C3CC3)c2=O)c2ccccc21	none (no result: BAZ2B inh, L3MBTL1 block, HP1b chromo inh, JMJD2A Tudor inh)
COc1ccc(Cl)cc1NC(=O)C1CCN(S(=O)(=O)c2ccc(F)cc2)CC1	none (no result: L3MBTL1 block, Sfp inh)
NC1=NC2C(N=C(Br)N2[C@@H]2O[C@H]3COP(=O)(O)O[C@@H]3[C@@H]2O)C(=O)N1 (some centres not stated)	none (no result: BAZ2B inh, L3MBTL1 block, HP1b chromo inh, JMJD2A Tudor inh)
COc1ccccc1/C=N/NC(=O)C(=O)N1CCN(c2ccccc2OC)CC1	none
CCOC(=O)N1CCC(N2C(=O)c3ccccc3C2Nc2cc(OC)c(OC)c(OC)c2)CC1 (configuration not stated)	G9a inh inconclusive
N#CCSc1nnc(COc2ccc3ccccc3c2)o1	G9a inh inconclusive
O=S(=O)(Nc1cc(S(=O)(=O)N2CCOCC2)ccc1NCC1CCCO1)c1ccccc1F (configuration not stated)	G9a inh inconclusive (no result: Sfp inh)
Cc1cc(C)c2cc(C(=O)Nc3ccc(C)c(F)c3)[nH]c2c1	G9a inh 45µM (no result: L3MBTL1 block)
COc1cc(OC)c2c(-c3ccccc3)cc(=O)oc2c1C(CCN1CCCC1)c1ccc2c(c1)OCO2 (configuration not stated)	JMJD2A Tudor inh inconclusive, Sfp inh inconclusive (no result: L3MBTL1 block)
CN(N)C(=S)Nc1ccc(F)cc1	G9a inh 50.1µM, Sfp inh inconclusive
CC[C@H](C)[C@H]1CNC(=O)C(=O)N1CC1CCN(CCc2ccc(Cl)c(Cl)c2)CC1	none (no result: BAZ2B inh, L3MBTL1 block, G9a inh, Sfp inh)
Cc1ccc2sc(C)[n+](CCO)c2c1	G9a inh 28µM, Sfp inh 45µM (no result: BAZ2B inh, L3MBTL1 block)
CCCN(CCC)CC(O)CN(c1cc([N+](=O)[O-])ccc1OC)S(=O)(=O)c1ccccc1 (configuration not stated)	G9a inh 56µM
O=C(CSc1ncccn1)NCC1CCCO1 (configuration not stated)	none (no result: BAZ2B inh, L3MBTL1 block, G9a inh, Sfp inh)
CCN(c1cccc(C)c1)C(C(=O)Nc1ccc(OC)cc1)c1cc2c(cc1[N+](=O)[O-])OCO2 (configuration not stated)	BAZ2B inh inconclusive, HP1b chromo inh inconclusive, G9a inh inconclusive, JMJD2A Tudor inh inconclusive
CC1Cc2cc(S(=O)(=O)CCC(=O)Nc3ccc(Cl)cc3F)ccc2N1C(=O)C1CC1 (configuration not stated)	none (no result: L3MBTL1 block, Sfp inh)
COc1ccc(Oc2ncc3nc(C)c(=O)n(Cc4ccc(F)cc4)c3n2)cc1	none (no result: BAZ2B inh, L3MBTL1 block, HP1b chromo inh, JMJD2A Tudor inh)
S=C(Nc1cccc(Cl)c1)N(CCCN1CCCC1)Cc1cccn1Cc1ccc(Cl)cc1	BAZ2B inh inconclusive, G9a inh 35.5µM, JMJD2A Tudor inh 31.6µM, Sfp inh 63.1µM (no result: L3MBTL1 block)
Cn1cc(P(=S)(N2CCOCC2)N2CCOCC2)cc1P(=O)(N1CCOCC1)N1CCOCC1	HP1b chromo inh inconclusive, G9a inh 10µM, JMJD2A Tudor inh inconclusive, Sfp inh 50.1µM
CCCCn1c(SCC(=O)N2CCC(C)CC2)nc2cc(S(N)(=O)=O)ccc21	G9a inh 7.9µM, Sfp inh inconclusive
Cc1c(C)[n+](=O)c2c(n1[O-])C(Br)CCC2Br (configuration not stated)	BAZ2B inh 79µM, G9a inh 1µM, JMJD2A Tudor inh 79µM
Cc1ccc(C(=O)CSc2nc3c([nH]2)c(=O)n(C)c(=O)n3C)cc1	G9a inh 39.8µM
Cn1nc([N+](=O)[O-])nc1S(C)(=O)=O	BAZ2B inh inconclusive, G9a inh 56µM
N#C/C(=N/Nc1ccccc1[N+](=O)[O-])C(N)=S	G9a inh 1.1µM, Sfp inh inconclusive (no result: L3MBTL1 block)
CC1CCCN(C(=O)c2ccc(Br)c(S(=O)(=O)N3CCOCC3)c2)C1 (configuration not stated)	none (no result: Sfp inh)
COCCn1c(=O)c(C)nc2cnc(N3CCN(C)CC3)nc21	none (no result: BAZ2B inh, L3MBTL1 block, HP1b chromo inh, JMJD2A Tudor inh)
Cc1cc(O)cc(O)c1C(=O)OC1(C)C(=O)C=C2C=C(/C=C/CO)OC=C2C1=O (configuration not stated)	none (no result: BAZ2B inh, L3MBTL1 block, HP1b chromo inh, G9a inh, JMJD2A Tudor inh)
CCSc1nnc([C@@H]2CCCN2C(=O)OC(C)(C)C)o1	G9a inh 50µM
O=C(COC(=O)c1ccccn1)Nc1cccnc1Cl	BAZ2B inh 79µM, G9a inh 28µM, JMJD2A Tudor inh inconclusive (no result: Sfp inh)
Cc1cccc(NC(=S)Nc2cccc(C)n2)n1	none
CCn1c(C)cc(/C=C2\NC(=O)N(CC(=O)Nc3cccc(C)c3)C2=O)c1C	BAZ2B inh inconclusive, G9a inh inconclusive
COc1cccc(CC(=O)Nc2cc(S(=O)(=O)N3CCOCC3)ccc2OC)c1	G9a inh inconclusive (no result: Sfp inh)
COc1ccc(CN2CCN(C(=O)c3cc(OC)c(OC)c(OC)c3)CC2)cc1OC	BAZ2B inh inconclusive, G9a inh 10µM, JMJD2A Tudor inh 2.5µM
Cc1cc(OCCCSc2nc(-c3ccc(C(C)(C)C)cc3)nc3cc(=O)[nH]n23)ccc1Cl	BAZ2B inh 28.2µM, HP1b chromo inh inconclusive, JMJD2A Tudor inh 31.6µM (no result: L3MBTL1 block, Sfp inh)
COCC(C)n1c(C)cc(C(=O)Cn2nc(C(=O)O)c3ccccc3c2=O)c1C (configuration not stated)	G9a inh 45µM
N#Cc1c(-c2ccccc2)[nH]c(=O)[nH]c1=O	none
CC(C)CCOP(=O)(c1ccc(N(C)C)cc1)C(O)c1ccc(N(C)C)cc1 (configuration not stated)	BAZ2B inh inconclusive, G9a inh 2.2µM, JMJD2A Tudor inh 7.1µM (no result: L3MBTL1 block)
Clc1ccc(-c2csc(N/N=C/c3cccnc3)n2)c(Cl)c1	BAZ2B inh inconclusive, G9a inh inconclusive, JMJD2A Tudor inh inconclusive, Sfp inh inconclusive
COc1cccc(NC2=Nc3cccc4cccc2c34)c1	BAZ2B inh 40µM, G9a inh inconclusive, JMJD2A Tudor inh 45µM
CC(C)Cn1c(=O)c2ccccc2n2c(CCC(=O)NC(C)c3ccccc3)nnc12 (configuration not stated)	none (no result: L3MBTL1 block, Sfp inh)
Cc1cc(C)cc(N=Cc2ccc([N+](=O)[O-])s2)c1	BAZ2B inh 25µM, L3MBTL1 block 8.9µM, HP1b chromo inh 45µM, G9a inh 40µM, JMJD2A Tudor inh 20µM
CC1(C)CC(=O)C=C(Nc2ccc(F)cc2)C1	none
CCN(CCO)Cc1cn[nH]c1-c1ccc(C)c(C)c1	BAZ2B inh 56.2µM, HP1b chromo inh inconclusive, G9a inh 3.55µM, JMJD2A Tudor inh 3.55µM
O=S(=O)(c1ccc(F)cc1)N1CCC(N2CCCC2)CC1	BAZ2B inh inconclusive, L3MBTL1 block inconclusive, HP1b chromo inh inconclusive, G9a inh inconclusive, JMJD2A Tudor inh 20µM
C#CCOCCOCCOCCNc1nc(N2CCN(C(=O)[C@H]([C@@H](C)O)n3cc(CCCCN)nn3)CC2)nc(N2CCN(C(=O)[C@H](C)n3cc(CCC(=O)O)nn3)CC2)n1	none (no result: BAZ2B inh, L3MBTL1 block, G9a inh, Sfp inh)
Cc1ccc(C(=O)C2=C(O)C(=O)N(Cc3cccnc3)C2c2cccc(Oc3ccccc3)c2)o1 (configuration not stated)	none (no result: BAZ2B inh, L3MBTL1 block, G9a inh, Sfp inh)
O=C(Oc1ccc(C(=S)N2CCOCC2)cc1)c1ccccc1	none (no result: L3MBTL1 block)
O=C1CCCc2oc3c(cc(NS(=O)(=O)c4ccc5c6c(cccc46)C(=O)N5)c4ccccc43)c21	G9a inh inconclusive (no result: L3MBTL1 block)
COC(=O)c1cc(Cc2ccc(N)c(C(=O)OC)c2)ccc1N	none
